Reference: PubChem BioAssay AID492953 (The Scripps Research Institute Molecular Screening Center, 2010)
Out of some 340,000 compounds screened, about 4,200 (1.2%) were called active.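 Rule for the calls: active = inhibition above the mean of all tested compounds plus 3 SD (cut at about 24% in these data); inactive = the rest.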 Shown is part of a subset that was picked to be rich in actives.

Each compound was assayed against Platelet-activating factor acetylhydrolase IB subunit alpha2 (Homo sapiens) (UniProt P68402) (assay: inhibition of PAF acetylhydrolase 1b subunit 2 – biochemical, fluorescence polarization, human, primary screen (AID 492953;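 note: 0% = enzyme with DMSO and 100% = wells lacking PAFAH1B2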)). Settings: recombinant PAFAH1B2, FP-rhodamine activity probe, at 3.39 µM, hits give high values.
Platelet-activating factor acetylhydrolase IB subunit alpha2 (Homo sapiens), sequence (P68402 whole entry, looked up): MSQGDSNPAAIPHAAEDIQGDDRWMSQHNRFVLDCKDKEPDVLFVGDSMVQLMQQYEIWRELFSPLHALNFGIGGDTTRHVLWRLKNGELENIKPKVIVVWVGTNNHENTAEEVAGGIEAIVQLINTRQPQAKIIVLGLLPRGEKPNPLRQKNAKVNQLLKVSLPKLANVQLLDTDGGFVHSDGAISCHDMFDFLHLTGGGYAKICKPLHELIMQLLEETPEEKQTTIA
For `CNC(=O)O/N=C(\N)Cc1csc2ccc(Cl)cc12`, the inhibition was 71.7% (active).
With `O=C(N/N=C/c1c(O)n(Cc2ccccc2)c(=O)[nH]c1=O)c1ccccc1` the inhibition was 18.9% (inactive).
`Nc1ccc(C(=O)N/N=C2/CN3CCC2CC3)cc1` was tested, and the inhibition was -0.84% (inactive).
For `CN(C)CC1Oc2ccccc2OC1(O)c1ccccc1` (stereo not given), the inhibition was 0.51% (inactive).
For `O=C1N=c2ccccc2=C/C1=C\c1c(O)[nH]c(=S)[nH]c1=O`, the inhibition was 3.53% (inactive).
For `CN(C)CC1CCCCC1OC(=O)c1ccc(Cl)c(Cl)c1` (stereo not given), the inhibition was -0.45% (inactive).
`c1ccc(CCN2CCC3(CC2)OCCO3)cc1` was tested, and the inhibition was 3.22% (inactive).
`CCCCCn1c(=O)c(C(=O)Nc2c(C)n(C)n(-c3ccccc3)c2=O)c(O)c2ccccc21` was tested, and the inhibition was -3.03% (inactive).
With `O=c1[nH]c(O)c(C=Nc2cc(F)cc(F)c2)c(=O)[nH]1` the inhibition was -5.42% (inactive).
With `CC(C)(C)c1ccc(CN2C(=O)CN=C(c3ccccc3)c3ccccc32)cc1` the inhibition was 88% (active).
With `CCC(C)(O)C(=O)OC1C(=O)OC2CC3C(C)=CC(=O)C(O)C3(C)C3C4(O)OCC23C1C(C)C4O` (stereo not given) the inhibition was -0.05% (inactive).
`CC/C(=N\NC(=O)c1ccccc1O)c1c(O)n(Cc2ccccc2)c(=O)[nH]c1=O` was tested, and the inhibition was 26.1% (active).
For `Cc1cccc(OP(=O)(Oc2cccc(C)c2)OC(c2ccccc2)C(F)(F)F)c1` (stereo not given), the inhibition was 10.7% (inactive).
`CC1=CC(=Cc2sc3ccccc3[n+]2C)C=C(C)O1` was tested, and the inhibition was -0.8% (inactive).
With `Cc1ccc2c(c1)=C/C(=C\c1c(O)[nH]c(=O)[nH]c1=O)C(=O)N=2` the inhibition was 24.9% (active).
`CCC(=NCc1ccco1)c1c(O)n(Cc2ccccc2)c(=O)[nH]c1=O` was tested, and the inhibition was 3.82% (inactive).
With `O=C(CSC1c2ccccc2-c2ccccc21)N/N=C/c1ccccc1` the inhibition was 8.06% (inactive).
For `O=C(OCCN1CCOCC1)C1(c2ccccc2)CCCC1`, the inhibition was 36.1% (active).
`Cc1ccc(N(C)C(=O)Oc2cccc3ccc(C)nc23)cc1` was tested, and the inhibition was 2.03% (inactive).
`Cc1ccc(Cn2c(C)c3cnn(CC(=O)N4CCC5(CC4)OCCO5)c(=O)c3c2C)cc1` was tested, and the inhibition was 4.99% (inactive).
`CNC(=O)O/N=C(\N)Cc1csc2ccccc12` was tested, and the inhibition was 7.09% (inactive).
In the case of `N[C@@H](Cc1c[nH]c2ccccc12)c1nnc(SCc2c(F)cccc2Cl)o1`, the inhibition was 3.92% (inactive).
`CCCCCCN=C(CC)c1c(O)n(CCCC)c(=O)[nH]c1=O` was tested, and the inhibition was 5.01% (inactive).
For `CCOC(=O)C1(c2ccccc2)CCN(CC(O)c2ccc(NC(C)=O)cc2)CC1` (stereo not given), the inhibition was 0.73% (inactive).
`O=C(NCC(c1cccnc1)N1CCN(c2ccccc2)CC1)Oc1ccccc1` (stereo not given) was tested, and the inhibition was 4.28% (inactive).
